According to PubChem BioAssay (Tox21):
Results filed as inconclusive are left out. Calls of active or inactive are those of the source. Calls come from the whole dose curve; as a rule, active = well fitted curve in the direction sought with a large enough effect in the repeat runs; inconclusive = weak or mixed curves; inactive = no such curve, though single readings can be large; an effect the other way counts as inactive or inconclusive.

Columns and labels:
[1] = biological target: Nuclear receptor subfamily 1 group I member 2 (Homo sapiens) (UniProt O75469); test: Human pregnane X receptor (PXR) small molecule agonists, qHTS assay (AID 1346982); details: PXR-Luc HepG2, CYP3A4 luciferase reporter, 24 h; series mostly up to 92.4 µM; note: nearly all actives have a fitted effect of over 35% in size; note: potency is the fitted concentration of half-maximal effect
Sequence of Nuclear receptor subfamily 1 group I member 2 (Homo sapiens) (O75469 whole entry, looked up): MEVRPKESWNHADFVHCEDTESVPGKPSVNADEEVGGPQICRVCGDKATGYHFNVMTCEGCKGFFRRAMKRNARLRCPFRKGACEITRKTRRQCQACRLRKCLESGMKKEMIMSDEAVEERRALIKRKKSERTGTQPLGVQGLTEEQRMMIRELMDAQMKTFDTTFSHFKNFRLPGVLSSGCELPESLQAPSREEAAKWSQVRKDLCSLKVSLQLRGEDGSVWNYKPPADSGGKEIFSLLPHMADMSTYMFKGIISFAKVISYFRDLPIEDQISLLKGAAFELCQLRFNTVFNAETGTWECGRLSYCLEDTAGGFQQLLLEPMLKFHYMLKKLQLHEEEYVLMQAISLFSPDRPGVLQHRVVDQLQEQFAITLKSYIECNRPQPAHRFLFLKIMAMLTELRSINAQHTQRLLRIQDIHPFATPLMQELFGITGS
Summary of the method: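 HepG2 PXR-Luc reporter line, 5% charcoal-stripped FBS; 5 hr pre-incubation, compound (DMSO) 24 hr at 37 C/5% CO2; ONE-Glo 30 min RT; luminescence read-out.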

[2] = biological target: Cytochrome P450 2D6 (Homo sapiens) (UniProt P10635); test: Cytochrome P450 Family 2 Subfamily D Member 6 (CYP2D6) small molecule antagonists: luciferase reporter qHTS assay (AID 1671196); details: P450-Glo CYP2D6 enzyme assay, luciferin luminescence, 1 h; series mostly up to 115 µM; note: nearly all actives have a fitted effect of over 50% in size; note: potency is the fitted concentration of half-maximal effect
Sequence of Cytochrome P450 2D6 (Homo sapiens) (P10635 whole entry, looked up): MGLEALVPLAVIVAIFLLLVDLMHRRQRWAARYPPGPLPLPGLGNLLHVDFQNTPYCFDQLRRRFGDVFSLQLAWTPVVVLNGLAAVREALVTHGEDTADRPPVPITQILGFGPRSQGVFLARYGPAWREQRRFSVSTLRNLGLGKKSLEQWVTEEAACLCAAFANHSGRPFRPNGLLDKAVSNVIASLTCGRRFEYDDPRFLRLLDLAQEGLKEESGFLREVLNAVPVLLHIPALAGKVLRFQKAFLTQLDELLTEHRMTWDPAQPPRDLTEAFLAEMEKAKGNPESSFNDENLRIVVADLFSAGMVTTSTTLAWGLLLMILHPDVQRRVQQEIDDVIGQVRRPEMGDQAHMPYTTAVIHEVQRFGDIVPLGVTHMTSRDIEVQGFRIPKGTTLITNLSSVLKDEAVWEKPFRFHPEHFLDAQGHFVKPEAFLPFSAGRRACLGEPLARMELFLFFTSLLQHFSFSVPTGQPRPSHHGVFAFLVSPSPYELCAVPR
Summary of the method: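 Luminogenic proluciferin substrate, CYP2D6 enzyme; 10 min RT preincubation with compound, NADPH regeneration system added, 1 h RT. Stop/detection reagent, 20 min RT, luminescence read (RLU). Signal proportional to CYP activity.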

[3] = biological target: Cytochrome P450 2C19 (Homo sapiens) (UniProt P33261); test: Cytochrome P450 Family 2 Subfamily C Member 19 (CYP2C19) small molecule antagonists: luciferase reporter qHTS assay (AID 1671197); details: P450-Glo CYP2C19 enzyme, luciferin luminescence, 1 h; series mostly up to 115 µM; note: nearly all actives have a fitted effect of over 65% in size; note: potency is the fitted concentration of half-maximal effect
Sequence of Cytochrome P450 2C19 (Homo sapiens) (P33261 whole entry, looked up): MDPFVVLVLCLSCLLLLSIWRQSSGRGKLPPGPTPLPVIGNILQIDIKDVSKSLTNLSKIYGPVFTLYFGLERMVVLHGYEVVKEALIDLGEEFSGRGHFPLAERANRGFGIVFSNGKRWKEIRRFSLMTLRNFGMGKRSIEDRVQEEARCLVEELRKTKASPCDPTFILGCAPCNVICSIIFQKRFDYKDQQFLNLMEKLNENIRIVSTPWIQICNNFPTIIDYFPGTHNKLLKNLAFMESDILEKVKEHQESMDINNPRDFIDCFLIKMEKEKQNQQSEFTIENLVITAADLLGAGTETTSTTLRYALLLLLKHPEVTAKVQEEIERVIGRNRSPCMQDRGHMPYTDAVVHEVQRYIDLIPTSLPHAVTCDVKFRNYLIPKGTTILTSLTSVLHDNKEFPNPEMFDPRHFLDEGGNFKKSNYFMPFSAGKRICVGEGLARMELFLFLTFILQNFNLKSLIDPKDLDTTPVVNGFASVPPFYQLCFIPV
Summary of the method: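 Luminescent readout of CYP2C19 activity: luciferin product detected 20 min after adding detection reagent. Before that, compound and enzyme-substrate mix preincubated 10 min at room temperature; NADPH-regenerating system started a 1 h, 37C reaction. Ketoconazole as positive control.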

[4] = biological target: Cytochrome P450 2C9 (Homo sapiens) (UniProt P11712); test: Cytochrome P450 Family 2 Subfamily C Member 9 (CYP2C9) small molecule antagonists: luciferase reporter qHTS assay (AID 1671198); details: P450-Glo CYP2C9 enzyme assay, luciferin luminescence; series mostly up to 115 µM; note: nearly all actives have a fitted effect of over 50% in size; note: potency is the fitted concentration of half-maximal effect
Sequence of Cytochrome P450 2C9 (Homo sapiens) (P11712 whole entry, looked up): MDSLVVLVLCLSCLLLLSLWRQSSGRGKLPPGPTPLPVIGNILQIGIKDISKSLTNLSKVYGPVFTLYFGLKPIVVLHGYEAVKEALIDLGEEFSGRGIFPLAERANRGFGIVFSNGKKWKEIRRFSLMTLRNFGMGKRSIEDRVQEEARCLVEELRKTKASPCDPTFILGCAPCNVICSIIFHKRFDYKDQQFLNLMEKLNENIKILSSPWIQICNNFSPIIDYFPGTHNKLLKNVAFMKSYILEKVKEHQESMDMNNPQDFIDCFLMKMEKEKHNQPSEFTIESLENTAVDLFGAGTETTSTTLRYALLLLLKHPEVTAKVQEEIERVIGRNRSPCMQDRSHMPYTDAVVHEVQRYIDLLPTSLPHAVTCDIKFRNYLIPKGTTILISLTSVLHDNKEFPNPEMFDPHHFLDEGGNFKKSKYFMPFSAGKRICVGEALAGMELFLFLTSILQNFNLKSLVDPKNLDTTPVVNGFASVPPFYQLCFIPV
Summary of the method: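 CYP2C9 activity was measured with a P450-Glo proluciferin substrate. Enzyme–substrate mix was held with compound for 10 min at room temperature, then NADPH regeneration solution was added for 1 h at 37C. Luciferin product was read as luminescence.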

[5] = biological target: Cytochrome P450 1A2 (Homo sapiens) (UniProt P05177); test: Cytochrome P450 Family 1 Subfamily A Member 2 (CYP1A2) small molecule antagonists: luciferase reporter qHTS assay (AID 1671199); details: P450-Glo CYP1A2 enzyme, luciferin luminescence, 1 h; series mostly up to 115 µM; note: nearly all actives have a fitted effect of over 50% in size; note: potency is the fitted concentration of half-maximal effect
Sequence of Cytochrome P450 1A2 (Homo sapiens) (P05177 whole entry, looked up): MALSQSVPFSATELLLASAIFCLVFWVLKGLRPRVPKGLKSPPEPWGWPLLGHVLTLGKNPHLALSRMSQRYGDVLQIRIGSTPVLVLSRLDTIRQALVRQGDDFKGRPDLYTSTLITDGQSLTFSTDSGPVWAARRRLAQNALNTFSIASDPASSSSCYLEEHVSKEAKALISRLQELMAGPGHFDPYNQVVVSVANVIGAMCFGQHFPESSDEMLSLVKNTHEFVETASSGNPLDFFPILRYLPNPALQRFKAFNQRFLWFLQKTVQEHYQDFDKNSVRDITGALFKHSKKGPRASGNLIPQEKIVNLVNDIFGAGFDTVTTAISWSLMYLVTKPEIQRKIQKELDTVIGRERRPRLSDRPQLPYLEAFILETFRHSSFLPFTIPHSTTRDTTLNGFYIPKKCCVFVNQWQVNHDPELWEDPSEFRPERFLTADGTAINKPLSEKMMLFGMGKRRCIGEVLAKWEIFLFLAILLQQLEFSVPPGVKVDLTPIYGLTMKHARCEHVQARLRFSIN
Summary of the method: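 Luminescence readout (relative luminescence units) after luciferin detection reagent, 20 min RT. Preceded by 1 h room-temperature CYP1A2 reaction with NADPH regeneration solution following 10 min compound preincubation with enzyme and proluciferin substrate. Furafylline positive control.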

[6] = biological target: Cytochrome P450 3A4 (Homo sapiens) (UniProt P08684); test: Cytochrome P450 Family 3 Subfamily A Member 4 (CYP3A4) small molecule antagonists: luciferase reporter qHTS assay (AID 1671201); details: P450-Glo CYP3A4 enzyme, luciferin luminescence, 1 h; series mostly up to 115 µM; note: nearly all actives have a fitted effect of over 50% in size; note: potency is the fitted concentration of half-maximal effect
Sequence of Cytochrome P450 3A4 (Homo sapiens) (P08684 whole entry, looked up): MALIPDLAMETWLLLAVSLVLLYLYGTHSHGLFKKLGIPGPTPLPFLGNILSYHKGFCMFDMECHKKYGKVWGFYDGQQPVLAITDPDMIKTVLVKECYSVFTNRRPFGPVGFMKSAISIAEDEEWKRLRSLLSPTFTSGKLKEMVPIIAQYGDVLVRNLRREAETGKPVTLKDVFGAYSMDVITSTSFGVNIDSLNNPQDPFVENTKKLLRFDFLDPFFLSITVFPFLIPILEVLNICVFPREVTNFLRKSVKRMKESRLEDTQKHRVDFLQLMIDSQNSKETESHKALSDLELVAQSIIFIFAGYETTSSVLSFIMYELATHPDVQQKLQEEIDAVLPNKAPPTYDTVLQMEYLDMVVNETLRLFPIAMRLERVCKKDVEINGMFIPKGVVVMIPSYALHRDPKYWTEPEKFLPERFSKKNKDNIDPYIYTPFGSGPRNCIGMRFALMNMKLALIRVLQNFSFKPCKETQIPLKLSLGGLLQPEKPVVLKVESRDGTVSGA
Summary of the method: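 qHTS, 1536-well. CYP3A4 + proluciferin substrate, cpd 10 min RT → NADPH regen 1 h RT → detection reagent 20 min → luminescence (RLU). Ketoconazole positive control.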

[7] = biological target: Voltage-gated inwardly rectifying potassium channel KCNH2 (Homo sapiens) (UniProt Q12809); test: Human Ether-a-go-go-Related Gene (hERG) channel small molecule antagonists: fluorescence cell-based qHTS assay (AID 1671200); details: hERG-U2OS cells, FluxOR thallium flux fluorescence; series mostly up to 76.8 µM
Sequence of Voltage-gated inwardly rectifying potassium channel KCNH2 (Homo sapiens) (Q12809 whole entry, looked up): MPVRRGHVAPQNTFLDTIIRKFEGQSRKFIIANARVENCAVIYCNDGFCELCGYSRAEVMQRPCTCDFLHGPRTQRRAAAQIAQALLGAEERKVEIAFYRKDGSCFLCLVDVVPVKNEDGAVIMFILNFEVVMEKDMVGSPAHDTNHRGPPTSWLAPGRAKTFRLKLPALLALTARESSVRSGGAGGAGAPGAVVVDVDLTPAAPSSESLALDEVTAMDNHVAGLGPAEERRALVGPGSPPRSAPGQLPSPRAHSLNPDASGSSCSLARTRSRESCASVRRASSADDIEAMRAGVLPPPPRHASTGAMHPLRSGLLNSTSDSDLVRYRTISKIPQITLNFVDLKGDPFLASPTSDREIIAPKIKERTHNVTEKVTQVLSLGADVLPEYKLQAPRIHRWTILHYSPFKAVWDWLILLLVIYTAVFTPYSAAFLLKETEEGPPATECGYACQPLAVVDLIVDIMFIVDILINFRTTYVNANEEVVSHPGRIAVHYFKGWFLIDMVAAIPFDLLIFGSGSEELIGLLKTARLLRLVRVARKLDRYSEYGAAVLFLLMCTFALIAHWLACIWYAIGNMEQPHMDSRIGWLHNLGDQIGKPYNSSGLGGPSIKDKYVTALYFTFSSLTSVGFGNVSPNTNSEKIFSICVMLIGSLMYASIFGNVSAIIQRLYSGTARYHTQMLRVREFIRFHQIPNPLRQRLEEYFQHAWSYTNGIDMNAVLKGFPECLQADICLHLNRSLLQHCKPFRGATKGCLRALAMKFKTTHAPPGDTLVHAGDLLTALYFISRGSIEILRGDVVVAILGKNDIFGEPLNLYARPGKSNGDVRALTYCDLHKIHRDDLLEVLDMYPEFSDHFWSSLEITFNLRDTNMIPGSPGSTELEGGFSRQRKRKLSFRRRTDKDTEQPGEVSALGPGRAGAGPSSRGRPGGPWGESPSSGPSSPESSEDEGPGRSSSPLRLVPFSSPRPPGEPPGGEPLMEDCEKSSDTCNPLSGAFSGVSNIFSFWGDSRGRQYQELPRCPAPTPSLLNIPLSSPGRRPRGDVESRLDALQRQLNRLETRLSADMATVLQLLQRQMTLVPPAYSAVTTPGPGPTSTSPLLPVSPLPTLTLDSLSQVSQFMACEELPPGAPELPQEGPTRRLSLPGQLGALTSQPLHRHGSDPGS
Summary of the method: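 Fluorescence at 540 nm emission (480 nm excitation) was recorded kinetically for 2 min at 1-second intervals once the thallium-containing stimulus reached cells previously loaded with FluxOR II dye.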
% is set by controls: 0 for no effect and ±100 for the full control effect.

CN(C)CCOCCN(C)CCO
inactive: Potency [1] | Potency [3] | Potency [4] | Potency [5] | Potency [6]
active: Potency [2] 20 µM

CC(C)SCc1ccco1
inactive: Potency [1] | Potency [2] | Potency [3] | Potency [4] | Potency [5] | Potency [6]

O=C(O)Cc1cccc(-c2cc(CCCCCCc3ccc(O[C@H]4O[C@H](CO)[C@@H](O)[C@H](O)[C@@H]4O)c(-c4cccc(CC(=O)O)c4)c3)ccc2O[C@H]2O[C@H](CO)[C@@H](O)[C@H](O)[C@@H]2O)c1
inactive: activation [1] -9.1% [at 0.349 µM] | activity change, negative = inhibition [2] 0.276% [at 0.435 µM] | activity change, negative = inhibition [3] 11.7% [at 0.435 µM] | activity change, negative = inhibition [4] 0.681% [at 0.435 µM] | activity change, negative = inhibition [5] -0.131% [at 0.435 µM] | activity change, negative = inhibition [7] -0.102% [at 0.29 µM] | activity change, negative = inhibition [6] 0.205% [at 0.435 µM]

CC(=O)OC(C)c1ccccc1 (configuration not stated)
inactive: Potency [1] | Potency [2] | Potency [3] | Potency [4] | Potency [5] | Potency [7] | Potency [6]

Nc1nc(=O)n([C@@H]2O[C@H](CO)[C@@H](O)[C@@H]2F)cc1I
inactive: Potency [1] | Potency [2] | Potency [3] | Potency [4] | Potency [5] | Potency [7] | Potency [6]

CC(C)(C)NCCO
inactive: Potency [1] | Potency [2] | Potency [3] | Potency [4] | Potency [6]
active: Potency [5] 39.9 µM

Nc1cc(S(=O)(=O)O)ccc1S(=O)(=O)O
inactive: Potency [1] | Potency [2] | Potency [3] | Potency [4] | Potency [5] | Potency [7] | Potency [6]

OCCCCCCCl
inactive: Potency [1] | Potency [2] | Potency [3] | Potency [4] | Potency [5] | Potency [7] | Potency [6]

CC(C)COC(=O)COc1ccc(Cl)cc1Cl
inactive: Potency [1] | Potency [2] | Potency [6]
active: Potency [3] 56.3 µM | Potency [4] 31.7 µM | Potency [5] 20 µM

O=CN1CCOCC1
inactive: Potency [1] | Potency [2] | Potency [3] | Potency [4] | Potency [7] | Potency [6]
active: Potency [5] 44.8 µM

CCCCOC(=O)C(C)OC(=O)CCC (configuration not stated)
inactive: Potency [1] | Potency [2] | Potency [3] | Potency [4] | Potency [5] | Potency [6]

CC(C)CCC(=O)CCC(C)C
inactive: Potency [1] | Potency [2] | Potency [3] | Potency [4] | Potency [7] | Potency [6]
active: Potency [5] 39.9 µM

CCC(C)(C)C1CCC(=O)CC1
inactive: Potency [1] | Potency [2] | Potency [3] | Potency [4] | Potency [5] | Potency [7] | Potency [6]

CCCCCCCCC(=O)OCC
inactive: Potency [1] | Potency [2] | Potency [3] | Potency [4] | Potency [5] | Potency [7] | Potency [6]

COc1ccc(OC)c(NC(=O)CC(C)=O)c1
inactive: Potency [7]
active: Potency [1] 54.5 µM | Potency [2] 31.7 µM | Potency [3] 15.9 µM | Potency [4] 31.7 µM | Potency [5] 15.9 µM | Potency [6] 22.4 µM

CCCCCCCCCCC
active: Potency [4] 79.6 µM
inactive: Potency [1] | Potency [2] | Potency [3] | Potency [5] | Potency [7] | Potency [6]

O=C1OC(=O)c2ccccc21
inactive: Potency [1] | Potency [2] | Potency [3] | Potency [4] | Potency [5] | Potency [7] | Potency [6]

CCCCCCCCCCCCCCCCCCN(C)C
inactive: Potency [1] | Potency [2] | Potency [3] | Potency [4] | Potency [5] | Potency [6]

BrC/C=C/CBr
inactive: activation [1] -6.32% [at 19 µM] | activity change, negative = inhibition [2] -5.12% [at 23.6 µM] | activity change, negative = inhibition [3] -2.14% [at 23.6 µM] | activity change, negative = inhibition [4] -9.58% [at 23.6 µM] | activity change, negative = inhibition [5] -13.1% [at 23.6 µM] | activity change, negative = inhibition [7] 3.44% [at 15.8 µM] | activity change, negative = inhibition [6] 0.976% [at 23.6 µM]

Nc1ccnc(=O)[nH]1
inactive: Potency [1] | Potency [2] | Potency [3] | Potency [4] | Potency [5] | Potency [7] | Potency [6]

CC(=O)OC[C@H]1O[C@@H](OC(C)=O)[C@H](OC(C)=O)[C@@H]1OC(C)=O
inactive: Potency [1] | Potency [2] | Potency [3] | Potency [4] | Potency [5] | Potency [6]

CCCCC(CC)C(=O)OC(C)C (configuration not stated)
inactive: Potency [1] | Potency [2] | Potency [3] | Potency [4] | Potency [5] | Potency [7] | Potency [6]

O=S(=O)(O)CCO
inactive: Potency [1] | Potency [2] | Potency [3] | Potency [4] | Potency [7] | Potency [6]

CCCCCC1CCCC(=O)O1 (configuration not stated)
active: Potency [3] 79.6 µM
inactive: Potency [1] | Potency [2] | Potency [4] | Potency [7]

CCCCC[Si](OCC)(OCC)OCC
inactive: Potency [1] | Potency [2] | Potency [7]
active: Potency [3] 25.2 µM | Potency [4] 31.7 µM | Potency [6] 12.6 µM

CC1=CC[C@H](CC=O)C1(C)C
inactive: Potency [2] | Potency [3] | Potency [7]
active: Potency [1] 48.6 µM | Potency [5] 31.7 µM

Nc1ccc(C(=O)OCC(O)CO)cc1 (configuration not stated)
inactive: Potency [1] | Potency [2] | Potency [7]
active: Potency [3] 17.4 µM | Potency [5] 15.5 µM

O=C(c1ccc2c(c1)C(=O)OC2=O)c1ccc2c(c1)C(=O)OC2=O
inactive: Potency [1] | Potency [2] | Potency [3] | Potency [4] | Potency [7] | Potency [6]

CC(C)=CC(C)(C)C
inactive: Potency [1] | Potency [2] | Potency [3] | Potency [4] | Potency [7] | Potency [6]

CC(C)(C)c1ccc(C=O)cc1
inactive: Potency [1] | Potency [2] | Potency [3] | Potency [4] | Potency [6]

C[Si]1(C)N[Si](C)(C)N[Si](C)(C)N1
active: Potency [3] 50.2 µM | Potency [4] 63.3 µM | Potency [6] 6.33 µM
inactive: Potency [1] | Potency [2] | Potency [7]
